# PubChem BioAssay AID1259374 (The Scripps Research Institute Molecular Screening Center, 2018)
# Values joined by “and” are separate entries in the source; they are usually repeats but may differ in a detail not shown here. Identical values can stand only once. Among all 650,000 compounds or so, about 5,900 (0.91%) were called active. No stated cut-off is given here; in the data, active means inhibition above about 50%; inactive means the rest. Shown is part of a subset that was picked to be rich in actives. Some compounds were tested as several samples or in several runs, with calls that do not always agree.
# Target: Microphthalmia-associated transcription factor (Homo sapiens) (UniProt O75030)
# Sequence (O75030 whole entry, looked up): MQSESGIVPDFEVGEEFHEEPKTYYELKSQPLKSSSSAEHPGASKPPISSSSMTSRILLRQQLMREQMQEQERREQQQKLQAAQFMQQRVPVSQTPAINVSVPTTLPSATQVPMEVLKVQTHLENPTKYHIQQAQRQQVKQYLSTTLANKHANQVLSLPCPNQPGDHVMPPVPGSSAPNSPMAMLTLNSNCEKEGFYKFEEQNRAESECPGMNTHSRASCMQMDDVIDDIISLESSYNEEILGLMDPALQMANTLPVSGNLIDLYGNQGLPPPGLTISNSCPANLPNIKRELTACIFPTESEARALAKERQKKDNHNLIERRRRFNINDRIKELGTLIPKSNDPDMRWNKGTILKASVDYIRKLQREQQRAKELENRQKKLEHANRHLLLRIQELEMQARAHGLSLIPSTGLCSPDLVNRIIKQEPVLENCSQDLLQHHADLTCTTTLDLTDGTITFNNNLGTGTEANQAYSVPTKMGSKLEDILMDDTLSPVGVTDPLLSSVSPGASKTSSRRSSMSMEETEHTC
# Experiment: MITF inhibitors, primary screen, biochemical, AlphaScreen, human (AID 1259374);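 further: 0% = vehicle wells with protein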
# Conditions: AlphaScreen MITF homodimerization, bead proximity signal; at 2.6 µM; stronger effect = higher value
row,Compound,inhibition
1,C/C(=N\NC(=O)C(O)(c1ccccc1)c1ccccc1)c1ccccc1O,-4.23% (inactive)
2,C=CCc1ccccc1OCCN1CCNCC1,26.5% (inactive)
3,Cc1ccc(/C=C2\SC(=S)N(c3cccc(O)c3)C2=O)o1,13.4% (inactive)
4,O=C(C1CCN(Cc2nc3ccccc3[nH]2)CC1)N1CCN(c2ccc(Cl)nn2)CC1,-4.97% (inactive)
5,CN(CCC(=O)O)Cc1cccc(Cl)c1,69.7% (active)
6,COCCN(CCOC)C(=O)CSc1nnc2nc(C)cc(C)n12,9.62% (inactive)
7,O=c1c2sc(=S)n(CCc3ccccc3)c2[nH]c(=S)n1Cc1ccco1,-11.5% (inactive)
8,O=C1NC(=S)N(c2ccccc2)C(=O)/C1=C/c1ccccc1,17.4% (inactive)
9,O=C(CN1CCSCC1)N/N=C/c1ccc(F)cc1,47% (inactive)
10,CCCC(=O)N=c1sc2cc(S(C)(=O)=O)ccc2n1C,19% (inactive)
11,CCOc1cccc(/C=N/NC(=O)c2ccc(C)nc2)c1O,49.4% (inactive)
12,Clc1ccc(OCCOCCn2ccnc2)c(Br)c1,46.3% (inactive)
13,O=c1cc(CNc2ccc(S(=O)(=O)N3CCCC3)cc2)c2cc3c(cc2o1)CCC3,10.1% (inactive)
14,O=S(=O)(c1ccc(F)cc1)N1CCN(CCCc2ccccc2)CC1,43.8% (inactive)
15,CN(C)CCNC(=O)c1ccc(-c2cnc3c(NCc4ccc(F)cc4)nccn23)cc1,-23.3% (inactive)
16,COC(=O)c1c(OCCCN(C)C)cc(=O)n2c1CCN(C(=O)c1ccc(F)cc1)CC2,-2.23% (inactive)
17,CC1SC2(CCCCC2)N(c2ccc(F)cc2)C1=O (stereo unspecified),-0.68% (inactive)
18,CC(=O)c1ccc(NC(=O)C(C)NCc2ccc(C)cc2)cc1 (stereo unspecified),76% (active)
19,O=C(Cc1cccc2ccccc12)Nc1nnc(-c2ccco2)o1,6.58% (inactive)
20,O=c1[nH]cnc2nc(N/N=C/c3ccc(Cl)cc3)[nH]c12,-5.83% (inactive)
21,O=c1[nH]nc(SCc2ccc(Cl)cc2)c(=O)[nH]1,4.19% (inactive)
22,c1ccc(-c2cc(NCCCn3ccnc3)nc(-c3ccccn3)n2)nc1,115% (active)
23,Cc1nc(NC(=O)c2ccoc2C)sc1C,1.06% (inactive)
24,CN(C)c1cccc(Nc2ccc(-c3cccc(C=O)c3)cn2)c1,50.8% (active)

row,Compound,inhibition
1,N#Cc1ccc(OCC(=O)Nc2ccccc2Cl)cc1,12.2% (inactive)
2,CS(=O)(=O)N1CCC(c2nc3c(nnn3Cc3cccc(Cl)c3)c(=O)[nH]2)CC1,9.95% (inactive)
3,C[C@@H](OCc1ccccc1)[C@@H]1NC(=O)[C@H]2CN(Cc3ccc4ncccc4c3)CCN2C1=O,15.9% (inactive)
4,CCN(C(=O)c1ccc([N+](=O)[O-])cc1)c1ccccc1,1.44% (inactive)
5,COc1ccc(NC(=O)CN2CCN(S(=O)(=O)c3cc(Cl)ccc3OC)CC2)c(OC)c1,6.53% (inactive)
6,Cc1cc(-n2c(C)nc3ccccc3c2=O)ccc1NS(=O)(=O)c1ccccc1,-5.82% (inactive)
7,COc1ccc(OC)c(CN2CCc3nnc(C4CCCO4)n3CC2)c1 (stereo unspecified),0.68% (inactive)
8,COC(=O)c1sc2ccccc2c1NC(=O)c1ccc2c(c1)OCCO2,4.39% (inactive)
9,Cc1cc(OCC(O)CNCC(C)O)c(C(C)C)cc1Cl (stereo unspecified),0.85% (inactive)
10,COc1cccc(CN2CCN(C(=O)c3ccccc3F)CC2)c1,56.7% (active)
11,O=C(c1ccc(NC(=S)NCc2ccc(F)cc2)cc1)N1CCCC1,22.4% (inactive)
12,CCN(CC)S(=O)(=O)c1ccc(-c2csc(N3N=C(c4cccc([N+](=O)[O-])c4)CC3c3ccc(F)cc3)n2)cc1 (stereo unspecified),3.98% (inactive)
13,Cc1ccc(C(NC(=O)Cc2ccccc2)c2ccc3cccnc3c2O)cc1 (stereo unspecified),3.27% (inactive)
14,O=C(CC1(c2ccccc2F)CC(=O)N(C2CCCCC2)C1=O)N1CCOCC1 (stereo unspecified),-8.12% (inactive)
15,c1nc(SCc2ccc3c(c2)OCO3)c2[nH]cnc2n1,5.04% (inactive)
16,O=C(CCN1C(=O)/C(=C\c2ccco2)SC1=S)Nc1cccc(C(=O)O)c1,2.65% (inactive)
17,COc1ccc(NC(=O)Cn2nnc(C(=O)Nc3cc(Cl)ccc3OC)c2N)cc1,-3.11% (inactive)
18,COc1cc(CN2CCN(Cc3cccnc3)CC2)cc(OC)c1OC,80.7% (active)
19,COc1cccc(Nc2nnc(Cc3ccc(Cl)cc3)c(=O)[nH]2)c1,10.6% (inactive)
20,Cc1nnc(SCC(=O)N2c3ccccc3Sc3ccccc32)nc1C,-1.53% (inactive)
21,CN1CCc2cc(CNC(=O)CC3C(=O)NCCN3CCc3ccccc3)ccc21 (stereo unspecified),-15.3% (inactive)
22,CCc1ccc(NC(=O)CS(=O)CC(=O)NCCCc2ccccc2)cc1 (stereo unspecified),60.7% (active)
23,CCCCOc1ccc(OC(=O)c2ccc(-c3ccc(CC)cn3)cc2)cc1,-0.56% (inactive)
24,CC(Nc1ccc(-c2cccc(C=O)c2)cn1)c1ccc(F)cc1 (stereo unspecified),7.6% (inactive)

row,Compound,inhibition
1,COc1ccc(CN2CCC3(CC2)c2ccccc2[C@@H](NC(=O)CSC)[C@@H]3OC)cc1,5.12% (inactive)
2,COCCn1nnnc1C(c1ccc2ncccc2c1)N1CCOCC1 (stereo unspecified),12% (inactive)
3,C=CCn1c(C)cc(-c2csc(NC(=O)c3ccc([N+](=O)[O-])s3)n2)c1C,5.62% (inactive)
4,CCOc1ccccc1N1CCN(CC2CC3C=CC2C3)CC1 (stereo unspecified),4.32% (inactive)
5,CCOc1cc(CN2CCN(C(=O)c3ccccc3F)CC2)ccc1OC,34.4% (inactive)
6,O=C(CSc1nnc2ncccn12)N1CCN(c2ccccc2F)CC1,-5.77% (inactive)
7,CN1CCN(S(=O)(=O)c2ccc(F)c(Cl)c2)CC1,19.5% (inactive)
8,O=C(COC(=O)c1ccco1)Nc1ccc(Cl)c(Cl)c1,-6.47% (inactive)
9,Cc1nnc(SCC(=O)Nc2ccc(Cc3ccc(NC(=O)CSc4nnc(C)s4)c(C(=O)O)c3)cc2C(=O)O)s1,10.6% (inactive)
10,COC(=O)Cn1cc(-c2ccc([N+](=O)[O-])cc2)nc1SCC(=O)NC(C)(C)C,-1.03% (inactive)
11,CC1=CC(C)(C)N2C(=O)C(=O)c3cc(OC(=O)C(C)(C)C)cc1c32,-9.06% (inactive)
12,O=C(Nc1cc(Cl)ccc1Cl)c1cc(C2CC2)on1,-4.67% (inactive)
13,COc1ccc(CN2CCc3nnc(C4CCCO4)n3CC2)c(OC)c1OC (stereo unspecified),-1.23% (inactive)
14,O=C(O)CN1C(=O)/C(=C/c2cccc([N+](=O)[O-])c2)SC1=S,4.75% (inactive)
15,CCC(C)NCCOCCOc1cc(C)cc(C)c1C (stereo unspecified),70.4% (active)
16,Cc1c(C(=O)c2ccccc2)oc2ccc(NC(=O)C(C)C)cc12,-6.05% (inactive)
17,COc1ccc(CN(C)CC(=O)N2CCc3ccccc32)cc1OC,0.1% (inactive)
18,O=c1nc(/C=C/c2cc(Cl)cc(Cl)c2OCc2ccccc2F)cc(C(F)(F)F)[nH]1,-1.22% (inactive)
19,Cc1cccc(OCCN2CCNCC2)c1C,73.1% (active)
20,CC(C)(C)NCCOCCOc1ccc(Cl)c(Cl)c1,73.1% (active)
21,CC(C)(C)NCC(=O)Nc1c2c(nc3ccccc13)N(Cc1ccccc1)CC2,63.8% (active)
22,CSc1nnc(SCc2nc3sc(C(=O)O)c(C)c3c(=O)[nH]2)s1,55.8% (active)
23,CCN1CCN(CC(O)COc2cccc(C(=O)OC)c2)CC1 (stereo unspecified),53.1% (active)
24,Oc1ccc(/C=N/Nc2ccccc2Cl)c(O)c1O,56.2% (active)

row,Compound,inhibition
1,COc1cc(CNCc2ccc3c(c2)OCO3)c([N+](=O)[O-])cc1OC,6.83% (inactive)
2,CCNC(=O)CSc1ccc(C)cc1,1.07% (inactive)
3,NC(=O)COC(=O)/C=C/c1ccc(I)o1,52.1% (active)
4,Cc1nc2c(c(=O)[nH]1)C(c1ccc(Cl)c(Cl)c1)C(C#N)=C(N)O2 (stereo unspecified),3.39% (inactive)
5,COc1cc(CN2CCCC(CO)C2)c([N+](=O)[O-])cc1OC (stereo unspecified),12.4% (inactive)
6,COc1ccc(C(=O)N2CCN(Cc3cccc(OC)c3)CC2)cc1,45.7% (inactive)
7,NC(=O)c1c(NC(=O)CCC(=O)OCC(=O)Nc2ccccc2Cl)sc2c1CCC2,-2.18% (inactive)
8,Cc1nc(C(C)N(C)C(=O)Cn2cc(NC(=O)CCOc3ccccc3)cn2)c(C)s1 (stereo unspecified),-7.45% (inactive)
9,CNCC(O)c1ccc(O)c(O)c1 (stereo unspecified),83.8% (active) and -4.84% (inactive) and -7.17% (inactive)
10,Cc1cc(C(C)(C)C)ccc1OCCOCCNCCN,5.37% (inactive)
11,O=c1[nH]nc(SCc2cn3cc(Cl)ccc3n2)c(=O)[nH]1,-5.72% (inactive)
12,O=C(CN1CCSCC1)N/N=C/c1ccc(Cl)cc1,17.4% (inactive)
13,c1ccc(COc2ccccc2CNCc2cccnc2)cc1,-4.27% (inactive)
14,COc1ccc(CCCOC(Cn2ccnc2)c2ccc(OC)cc2)cc1 (stereo unspecified),-16.1% (inactive) and 0.54% (inactive)
15,Clc1c(OCCCNCCN2CCOCC2)ccc2ccccc12,26% (inactive)
16,COc1cccc(/C=N\NC(=O)CN2CCN(C)CC2)c1,-8.3% (inactive)
17,c1ccc(Nc2cc(NCc3ccc4c(c3)OCO4)ncn2)cc1,-2.56% (inactive)
18,Cc1cc(C)c(NC(=O)CNC(C)(C)C)c(C)c1,-3.53% (inactive)
19,CC1CN(CCOc2ccc(Cl)c3ccccc23)CC(C)O1 (stereo unspecified),27.1% (inactive)
20,Cc1nccn1CCNC(=O)Cn1nnnc1CN1CCCCCC1,0.85% (inactive)
21,CCCn1c(SCC(=O)Nc2ccc(C(C)=O)cc2)n[nH]c1=O,-6.45% (inactive)
22,Clc1cccc(CN2CCN(C3CCCC3)CC2)c1,67.8% (active)
23,Cc1cccc(NC(=O)c2sc3nc4c(cc3c2N)CCC4)c1C,21.2% (inactive)
24,COc1cccc(-c2ncnn2-c2sc3c(c2C#N)CCCCC3)c1,63.4% (active)
